JMJD2A Tudor: qHTS Assay for Inhibitors of JMJD2A-Tudor Domain; Lysine-specific demethylase 4A (Homo sapiens), O75164; AlphaScreen JMJD2A-Tudor / H3K4me3 peptide binding; Potency, µM (doses to about 114 µM), without a hit: at the highest dose activity change, negative = inhibition, usual class: inhibitors; 390,000 tested, 4.4% active; AID 504339, 2011; further: on the % scale 0 is the no-effect control and ±100 the full control effect; nearly all actives have a fitted effect of over 50% in size
BAZ2B inh: qHTS Assay for Inhibitors of BAZ2B; 360,000 tested, 4.4% active; Bromodomain adjacent to zinc finger domain protein 2B (Homo sapiens), Q9UIF8; Potency, µM (top dose mostly 114 µM), inactives show top-dose activity change, negative = inhibition, usual class: inhibitors; AID 504333, 2011; AlphaScreen BAZ2B-H3K14Ac peptide displacement; further: on the % scale 0 is the no-effect control and ±100 the full control effect; nearly all actives have a fitted effect of over 60% in size
Target sequence (Q9UIF8 whole entry, looked up, the tested form may be a part): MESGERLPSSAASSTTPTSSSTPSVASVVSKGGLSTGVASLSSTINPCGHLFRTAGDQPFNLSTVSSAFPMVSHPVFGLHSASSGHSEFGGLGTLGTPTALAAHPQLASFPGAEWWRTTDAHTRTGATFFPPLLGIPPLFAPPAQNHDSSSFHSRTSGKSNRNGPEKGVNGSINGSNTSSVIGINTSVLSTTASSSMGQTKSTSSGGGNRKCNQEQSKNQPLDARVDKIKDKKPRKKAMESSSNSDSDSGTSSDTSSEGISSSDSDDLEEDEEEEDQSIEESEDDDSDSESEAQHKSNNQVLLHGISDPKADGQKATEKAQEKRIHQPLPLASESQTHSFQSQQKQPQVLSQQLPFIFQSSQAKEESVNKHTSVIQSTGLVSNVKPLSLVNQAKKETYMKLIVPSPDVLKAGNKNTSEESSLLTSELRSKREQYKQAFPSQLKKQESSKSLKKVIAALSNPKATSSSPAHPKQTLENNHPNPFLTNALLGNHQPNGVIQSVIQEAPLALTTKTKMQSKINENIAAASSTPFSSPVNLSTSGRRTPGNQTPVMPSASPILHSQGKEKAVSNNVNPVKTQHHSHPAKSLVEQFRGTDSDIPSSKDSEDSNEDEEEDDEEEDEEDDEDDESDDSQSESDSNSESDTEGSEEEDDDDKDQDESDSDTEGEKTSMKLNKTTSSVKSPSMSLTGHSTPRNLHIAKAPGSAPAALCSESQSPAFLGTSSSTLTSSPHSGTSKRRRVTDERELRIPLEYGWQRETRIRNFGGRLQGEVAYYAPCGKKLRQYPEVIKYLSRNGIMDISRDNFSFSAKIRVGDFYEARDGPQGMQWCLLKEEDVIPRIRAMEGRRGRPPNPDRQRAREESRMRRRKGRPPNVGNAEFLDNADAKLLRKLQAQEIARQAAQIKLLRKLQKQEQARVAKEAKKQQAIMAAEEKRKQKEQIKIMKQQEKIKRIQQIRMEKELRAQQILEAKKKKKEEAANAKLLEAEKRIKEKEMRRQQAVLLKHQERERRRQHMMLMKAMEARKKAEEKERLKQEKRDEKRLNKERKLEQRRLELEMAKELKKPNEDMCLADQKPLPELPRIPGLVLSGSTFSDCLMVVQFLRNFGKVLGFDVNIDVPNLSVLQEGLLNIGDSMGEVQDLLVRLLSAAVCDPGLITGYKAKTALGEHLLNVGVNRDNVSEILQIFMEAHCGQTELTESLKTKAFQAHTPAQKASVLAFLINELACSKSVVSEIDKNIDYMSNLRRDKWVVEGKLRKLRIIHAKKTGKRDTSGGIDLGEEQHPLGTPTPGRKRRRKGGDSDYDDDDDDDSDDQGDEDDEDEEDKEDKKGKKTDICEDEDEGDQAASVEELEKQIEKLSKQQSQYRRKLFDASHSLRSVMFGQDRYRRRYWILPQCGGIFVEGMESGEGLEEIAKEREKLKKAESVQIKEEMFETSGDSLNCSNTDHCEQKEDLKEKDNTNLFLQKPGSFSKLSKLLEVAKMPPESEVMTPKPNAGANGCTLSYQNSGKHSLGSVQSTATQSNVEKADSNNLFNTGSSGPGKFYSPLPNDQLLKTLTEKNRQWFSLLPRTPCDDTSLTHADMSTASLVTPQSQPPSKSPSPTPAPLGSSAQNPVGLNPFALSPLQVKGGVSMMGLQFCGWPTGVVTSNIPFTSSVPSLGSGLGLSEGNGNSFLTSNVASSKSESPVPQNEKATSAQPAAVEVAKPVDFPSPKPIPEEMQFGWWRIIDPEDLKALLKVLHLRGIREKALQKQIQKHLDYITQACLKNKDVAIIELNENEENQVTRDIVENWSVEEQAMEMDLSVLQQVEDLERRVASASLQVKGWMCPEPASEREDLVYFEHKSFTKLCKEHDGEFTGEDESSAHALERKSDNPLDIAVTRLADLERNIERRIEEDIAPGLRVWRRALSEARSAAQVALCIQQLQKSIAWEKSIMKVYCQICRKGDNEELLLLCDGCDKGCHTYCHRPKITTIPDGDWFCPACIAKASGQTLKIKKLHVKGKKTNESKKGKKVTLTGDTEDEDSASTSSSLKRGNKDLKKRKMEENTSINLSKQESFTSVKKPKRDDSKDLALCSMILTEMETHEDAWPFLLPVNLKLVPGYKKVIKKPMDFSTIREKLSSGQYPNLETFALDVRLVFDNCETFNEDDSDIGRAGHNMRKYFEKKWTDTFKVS
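AlphaScreen displacement of biotin-H3(5-23)K14Ac peptide (50 nM final) from BAZ2B (50 nM final) in PBS pH 7.4, 0.01% Tween-20; complex preformed 30 min RT, then compounds (top 110 uM) 30 min RT, beads 20 min dark.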
G9a block: qHTS Assay for Inhibitors of Histone Lysine Methyltransferase G9a; Histone-lysine N-methyltransferase EHMT2 (Homo sapiens), Q96KQ7; Potency, µM (series often up to 102 µM), inactives show top-dose activity, negative = inhibition, usual class: inhibitors; G9a H3K9 monomethylation, AlphaScreen, 2 h; AID 504332, 2011; 350,000 tested, 8.8% active; further: on the % scale 0 is the no-effect control and ±100 the full control effect; nearly all actives have a fitted effect of over 75% in size
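AlphaScreen detection with an anti-monomethyl H3K9 antibody quantified product after a 2 h room-temperature reaction containing 500 nM biotinylated H3K9 peptide, 20 µM SAM and 20 nM enzyme, which had been preincubated 15 min with compound.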
HP1b chromo inh: HTS for Inhibitors of HP1-beta Chromodomain Interactions with Methylated Histone Tails | Chromobox protein homolog 1 (Homo sapiens), P83916 | AlphaScreen HP1-beta / biotin-H3K9me3 peptide binding | Potency, µM (highest dose often 114 µM), for inactives: at the top dose activity change, negative = inhibition, actives largely listed as inhibitors | 390,000 tested, 0.56% active | AID 540317, 2011; further: nearly all actives have a fitted effect of over 70% in size
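AlphaScreen: HP1-beta (50 nM) preformed 30 min with biotin-H3(1-18)K9me3 peptide (50 nM) in PBS pH 7.4, 0.01% Tween-20. Compound added for 30 min at RT, then streptavidin donor/nickel chelate acceptor beads (10 ug/mL) for 30 min.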
Sfp inh: qHTS Assay for Inhibitors of Bacillus subtilis Sfp phosphopantetheinyl transferase (PPTase); 4'-phosphopantetheinyl transferase ffp (Bacillus subtilis), Q9F4F7; Biochemical Sfp PPTase activity, qHTS; Potency, µM, for the others: largest response in the series, negative = inhibition, hits mostly inhibitors; 310,000 tested, 3.5% active;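 further: the enzyme is Sfp with the accession as filed and its product quenches rhodamine fluorescence; 0% = enzyme reaction without inhibitor and -100% = no enzyme wells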
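Reaction rates are the 30-min fluorescence difference (ex 525, em 598 nm) in wells containing 15 nM Sfp, 5 uM rhodamine-CoA and 12.5 uM BHQ-2-YbbR at pH 7.6 with 10 mM MgCl2.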
* = called active by the depositor; ? = inconclusive; / = no result shown; [ ] = dose if it differs, or a comment. Most compounds without a hit are left out; they make up all but 12% or so of the library. The call rests on the fitted dose curve; in most records, active means well fitted curve in the direction sought with a large enough effect; inconclusive means small, poorly fitted or top-dose-only effect, or another doubt; inactive means no such curve, though single readings can be large; an effect the other way counts as inactive or inconclusive. Potency means the concentration at half of the fitted maximal effect.

SMILES | JMJD2A Tudor | BAZ2B inh | G9a block | HP1b chromo inh | Sfp inh
COCCCn1c(SCc2cccc(Cl)c2)nc2c(sc3ccccc32)c1=O | 3% | 1% | 5%[59 µM] | 52% | /
COc1ccc(OC)c(NC(=O)c2c(NC(=O)c3ccco3)sc3c2CCC3)c1 | / | 8% | -26%[12.7 µM] | / | -1%
CC(=O)Nc1ccc(N2C(=O)CC(Sc3nc(C)cc(C)n3)C2=O)cc1 (stereo unspecified) | -2% | 1% | -9% | 35% | 6%
COc1ccc(C)cc1NS(=O)(=O)c1ccc2c(c1)[C@H]1C=CC[C@H]1[C@@H](c1cccc(Cl)c1)N2 | ? | ? | 2.8µM* | 2% | /
Cc1c(Cl)cccc1NC(=O)CNC(=O)CCCc1nc2ccccc2c(=O)[nH]1 | -3% | 14% | 45µM* | 27% | /
O=C(O)c1ccc2cccc(O)c2n1 | -6% | ? | / | 33% | 2.8µM*
Cc1cccc(N(C(=O)c2snc(C(N)=O)c2N)C(C(=O)NCc2ccccc2)c2ccncc2)c1 (stereo unspecified) | -22% | 6% | 50µM* | ? | 15%
Cc1ccc2c(c1)C(=O)C(=O)N2Cc1ccc(C(F)(F)F)cc1 | -31% | / | / | 1% | /
O=C(COc1ccccc1)N(Cc1cccnc1)c1nc2c(F)cccc2s1 | -10% | -7% | 14%[59 µM] | 23% | /
COc1ccc(CCNC(=O)CNCCc2ccc(F)cc2)cc1 | 22µM* | 79µM* | -18% | -19% | -19%
O=C(Oc1ccc(C(=S)N2CCOCC2)cc1)c1ccccc1[N+](=O)[O-] | -27% | -10% | / | -4% | -14%
CCCc1nnc(SCC(=O)Nc2cccc(Cl)c2Cl)o1 | 5% | -1% | 5% | 34% | 21%
CCN1CCN(C(=S)NCC2CCCO2)CC1 (stereo unspecified) | 7.9µM* | 50µM* | 40µM* | ? | -22%
CCOC(=O)c1ccc(NC(=O)COCc2cc(-c3ccc4c(c3)OCO4)on2)cc1 | -2% | 0% | 0%[59 µM] | 33% | /
Cc1cc(-c2n[nH]c(=S)n2/N=C/C=C/c2ccco2)n[nH]1 | 2.8µM* | 50µM* | 2.5µM* | 4% | 56µM*
CCOc1ccccc1NC(=O)c1c(NCc2sccc2C)sc2c1CCC(C)C2 (stereo unspecified) | -29% | -29% | -29%[59 µM] | -4% | /
Cn1nc(C(F)(F)F)c(-c2ccccc2)c1NC(=O)c1nccnc1C(=O)O | ? | 79µM* | / | 35% | -15%
Cc1ccc(OCCCN2CCOCC2)cc1 | 10µM* | ? | 40µM* | ? | -10%
O=C(Nc1cccc(-c2csc(Nc3ccc(Cl)cc3)n2)c1)c1ccccc1 | ? | -25% | -37%[59 µM] | -7% | 8%
CCn1c(SCC(=O)c2ccc(O)c(O)c2)nnc1-c1ccccc1OC | 28µM* | 79µM* | ? | ? | -21%
N#CC(=C(/N)Sc1ccccc1N)/C(C#N)=C(\N)Sc1ccccc1N | / | / | 13µM* | / | 56µM*
N=C1S/C(=C\c2ccc(-c3ccccc3C(=O)O)o2)C(=O)N1c1ccc2c(c1)OCO2 | 22µM* | 20µM* | 3.5µM* | 28µM* | ?
CC(=O)c1ccc(Sc2ccc(C(C)=O)cc2)cc1 | 10% | 2% | 3%[59 µM] | 40% | 12%
O=C(Nc1ccccc1C(=O)N1CCCCC1)c1nsc2ccccc12 | 1% | 12% | 4%[59 µM] | 56%[57 µM] | /
CCCn1c(-c2ccc(F)cc2)nc2c(N(C)CCN(C)C)nc(C)nc21 | / | / | / | / | 33%
SMILES | JMJD2A Tudor | BAZ2B inh | G9a block | HP1b chromo inh | Sfp inh
N#Cc1c(-c2ccco2)cc(C2CC2)nc1SCC(=O)c1ccccc1 | 0% | -1% | ? | 32% | 35µM*
CCOC(=O)CC1CCCCN1C(=O)c1cc(COc2cccc3cnccc23)on1 (stereo unspecified) | 1% | -21% | 6% | 16%[57 µM] | 11%
COc1ccc(CNC(=O)C2CCCN(c3nnc(C)c4c(C)n(-c5ccc(C)cc5)nc34)C2)cc1 (stereo unspecified) | -19% | -21% | -30%[59 µM] | 36% | /
COc1cccc(CN2CCN(Cc3cc(OC)c(OC)cc3[N+](=O)[O-])CC2)c1 | 0.79µM* | ? | 7.9µM* | -52% | 56µM*
O=C(O)c1oc2ccccc2c1CSc1ccc(Cl)cc1 | -18% | -3% | ? | -21% | 16%
S=C(NCc1ccco1)NCc1ccco1 | 56µM* | / | / | 35µM* | /
Cc1ccc(S(=O)(=O)NCCc2nc3ccccc3[nH]2)cc1 | -13% | 1% | 22% | 12% | 11%
NCCCCCc1nnc(SCC(=O)c2ccc(Cl)cc2)o1 | -16% | 0% | 50µM* | 26% | 50µM*
CCn1ccc2cc(S(=O)(=O)N3CCC(C(=O)NCc4cccc(C)c4)CC3)ccc21 | -16% | -6% | 3%[59 µM] | 15%[57 µM] | /
COC(=O)CC1=C(C(=O)OC)C(c2cccs2)C(C#N)=C(N)O1 (stereo unspecified) | -31% | 4% | ? | 64% | ?
CN=C1C=CC(=C(c2ccc(N(C)C)cc2)c2ccc(N(C)C)cc2)C=C1 | / | / | ? | / | 45µM*
CC(NC(=O)c1ccc(CS(C)(=O)=O)cc1)C1CC2CCC1C2 (stereo unspecified) | -7% | 2% | 8% | 12% | 12%
COc1ccc(C2C(C#N)=C(N)N(c3cccnc3)C3=C2C(=O)CC(C)(C)C3)cc1OC (stereo unspecified) | -11% | -29% | 35µM* | 53% | -7%
O=C(c1cccc(F)c1)N1CCC2(CC1)CCN(C(c1ccccc1)c1ccccc1)CC2 | / | / | -4%[12.7 µM] | / | -12%
O=C(O)c1ccc(C2CCCCC2)cn1 | 1.6µM* | 4µM* | ? | 36% | ?
N#Cc1ccccc1OCC(=O)Nc1nnc(C2CC2)s1 | 1% | -4% | 24%[59 µM] | ? | /
CCN(CC)S(=O)(=O)c1ccc(N2CCCCS2(=O)=O)cc1 | -3% | -3% | 1%[59 µM] | 25% | /
Cc1ccc(Cn2c(=O)c3c(nc4n3CCN4c3cc(C)cc(C)c3)n(C)c2=O)cc1 | -20% | -15% | 1%[59 µM] | 1% | /
